Compound activity from PubChem BioAssay.
Shown are actives, neighbours in structure and some others; about 4% of the full set was active somewhere.
D1 PAM – human D1 dopamine receptor positive modulation; HEK293 TREx D1 cells, calcium flux, dopamine EC20 potentiation; potentiation, % at 10 µM; 360,000 tested, 0.036% active; in the data active = potentiation above about 30%; note: 0% is about no effect
Glioma ERSR ind – ER stress response induction in glioma; AID 602332; 420,000 tested, 0.02% active; Potency, µM, for inactives: top-dose activation, actives largely listed as activators; U87-MG GRP78 promoter luciferase reporter, 16 h; active = well fitted activation curve with a large enough effect; note: potency is the fitted concentration of half-maximal effect; series mostly up to about 76 µM; % of control where 0% means no effect; nearly all actives have a fitted effect of over 35% in size
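Stably transfected U87-MG glioma cells carrying a GRP78-based luciferase sensor; 16 h compound incubation. Luminescence end-point read 10 min after Bright-Glo addition at room temperature.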
D1 antagonist – blocks dopamine activation of the human D1 receptor | AID 504652 | activity change, negative = inhibition, % at 10 µM | 360,000 tested, 3.2% active | HEK293 TREx D1 cells, calcium flux, dopamine EC80; hits give low values | P21728; in the data active = activity change below about -30%; note: % is set by controls: 0 for no effect and ±100 for the full control effect
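Antagonism measured as reduced calcium response to an EC80 dopamine addition following 180 s compound pre-read; cells were inducible HEK293 Trex D1 plated overnight at 30 C, read kinetically at 1 cycle/sec.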
D1 ag – agonists of human D1 dopamine receptor; HEK293 T-REx D1 cells, calcium flux, agonist mode; activation, % at 2 µM; 360,000 tested, 1% active; AID 504660; note: 0% is about no effect
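Inducible HEK293 T-REx D1 cells, force-coupled to calcium signalling, were plated at 4000 cells/well with tetracycline and held overnight at 30 C. After no-wash calcium dye loading, compound-evoked calcium rise over 180 s flagged agonists.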
TRHR agonist – agonists of human TRH receptor. P34981. TRHR cells, calcium flux fluo-8, FDSS agonist mode. activation, % at 2 µM. 360,000 tested, 0.18% active; note: 0% is about no effect
Target sequence (P34981 whole entry, looked up): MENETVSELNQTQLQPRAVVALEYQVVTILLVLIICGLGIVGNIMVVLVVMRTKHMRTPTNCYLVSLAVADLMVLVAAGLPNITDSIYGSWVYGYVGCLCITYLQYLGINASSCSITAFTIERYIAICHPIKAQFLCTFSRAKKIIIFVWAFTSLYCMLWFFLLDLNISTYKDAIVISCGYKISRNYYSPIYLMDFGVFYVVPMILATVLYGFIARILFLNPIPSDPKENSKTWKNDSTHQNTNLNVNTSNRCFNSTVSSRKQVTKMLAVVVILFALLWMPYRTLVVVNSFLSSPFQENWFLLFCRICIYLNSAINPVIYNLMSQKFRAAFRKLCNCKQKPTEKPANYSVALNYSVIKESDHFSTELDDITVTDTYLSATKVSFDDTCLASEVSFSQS
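Steps: seed TRHR cells overnight; add fluo-8 no-wash Ca dye, RT 30 min–1.5 h; record 10 s baseline; pin-transfer compounds; monitor fluorescence 1 cycle/s for the agonist window. Calcium increases flag candidate agonists.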
TRHR enhancer – TRH receptor (human) allosteric enhancement; P34981; TRHR cells, fluo-8 calcium fluorescence, EC20 TRH enhancement; enhancement, % at 2 µM; 360,000 tested, 0.66% active; AID 493056; in the data active = enhancement above about 30%; note: 0% is about no effect
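TRHR-expressing cells loaded with fluo-8 calcium dye were read kinetically (ex 480/em 530) during compound addition, then stimulated with an EC20 of TRH (10 nM final). Enhancement of the Gq-mediated intracellular calcium response was scored.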
* hit, by the source's call. Cut-off read from the data, not from the text of the source, unless noted: active = activation above about 30%; inactive = the rest.

COc1ccc(-c2ccc(=O)n(CC(=O)Nc3ccc4c(c3)OCCO4)n2)cc1 was read as D1 PAM -4, Glioma ERSR ind 0%, D1 antagonist -9, D1 ag 1, TRHR agonist 0 and TRHR enhancer 4.
For Cc1cc2ccc3ccccc3c2cc1CN(C)C the results were D1 PAM -5, Glioma ERSR ind 2%, D1 antagonist -43*, D1 ag 15, TRHR agonist 3 and TRHR enhancer 11.
CCOc1ccc(NC(=O)CN(C)C(=O)CCCn2c(=O)oc3ccccc32)cc1OCC was read as D1 PAM 0, Glioma ERSR ind -1%, D1 antagonist -3, D1 ag 2, TRHR agonist 0 and TRHR enhancer 38*.
CCCCN1C(=O)C(O)(CC(=O)c2ccc(C(C)(C)C)cc2)c2ccccc21 (stereo unspecified) was read as D1 PAM -5, Glioma ERSR ind -1%, D1 antagonist -49*, D1 ag 28, TRHR agonist -1 and TRHR enhancer 2.
CCOc1ccc(N2C(=O)CC(SCCN)C2=O)cc1 (stereo unspecified) was read as D1 PAM 4, Glioma ERSR ind -2%, D1 antagonist 0, D1 ag 3, TRHR agonist 0 and TRHR enhancer 8.
O=C(Nc1ccc2nccnc2c1)N1CCCCCC1 was read as Glioma ERSR ind 6%.
Cc1ccc(S(=O)(=O)n2ccc(OC(=O)c3cccs3)n2)cc1 was read as D1 PAM -4, Glioma ERSR ind -5%, D1 antagonist -26, D1 ag 30*, TRHR agonist 0 and TRHR enhancer -6.
O=C(COC(=O)c1cccc(O)c1)Nc1ccc(S(=O)(=O)N2CCOCC2)cc1 was read as D1 PAM 0, Glioma ERSR ind -2%, D1 antagonist -11, D1 ag 1, TRHR agonist 0 and TRHR enhancer -2.
CCOc1ccc(NC(=O)Cn2cc(C(=O)c3ccc(CC)cc3)c(=O)c3cc4c(cc32)OCO4)cc1 was read as D1 PAM 0, Glioma ERSR ind -3%, D1 antagonist -15, D1 ag 1, TRHR agonist 0 and TRHR enhancer 4.
`CCCCCCc1cc2cc(-c3nnc(-c4ccc(C)cc4)o3)c(=O)oc2cc1O` gave D1 PAM 4, Glioma ERSR ind -3%, D1 antagonist 23, D1 ag 221*, TRHR agonist -1 and TRHR enhancer 1.
For COc1ccc(Cc2cnc(N)nc2N)cc1OC the results were Glioma ERSR ind -4%.
`O=C(N[C@@H](Cc1ccccc1)C(=O)N1CCN(S(=O)(=O)c2ccc(F)cc2)CC1)c1ccco1` gave D1 PAM -4, Glioma ERSR ind -5%, D1 antagonist -2, D1 ag 1, TRHR agonist 1 and TRHR enhancer -9.
Screening CN(CC(=O)Nc1ccc(N2CCOCC2)cc1)C(=O)CCCOc1ccc(Cl)cc1Cl returned D1 PAM -6, Glioma ERSR ind 4%, D1 antagonist -6, D1 ag 4, TRHR agonist 0 and TRHR enhancer 40*.
`Cc1csc(CN(C)C(=O)c2sc3ncnc(NCC4CCCO4)c3c2C)n1` (stereo unspecified) gave Glioma ERSR ind -6%.
`Cc1csc(NC(=O)C2CCN(S(=O)(=O)c3ccccc3F)CC2)n1` gave D1 PAM -11, Glioma ERSR ind -1%, D1 antagonist -38*, D1 ag 24, TRHR agonist 0 and TRHR enhancer 8.
CCS(=O)(=O)c1ncc(Cl)c(C(=O)Nc2ccccc2)n1 was read as D1 PAM -3, Glioma ERSR ind -11%, D1 antagonist -30*, D1 ag 5, TRHR agonist 2 and TRHR enhancer -21.
Screening OC(COc1ccc2cc(Br)ccc2c1)CN1CCCC1 (stereo unspecified) returned D1 PAM -4, Glioma ERSR ind -1%, D1 antagonist -66*, D1 ag 68*, TRHR agonist 0 and TRHR enhancer 0.
